Compound activity: PubChem, National Center for Advancing Translational Sciences (NCATS)
hERG WT inh = blocks the wildtype human KCNH2 potassium channel; Q12809; U2OS, BacMam KCNH2, thallium flux FluxOr; stronger effect = lower value; activity change, % at 1.84 µM; 0.37% of 340,000 active; AID 720551;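 active = maximum activity change below -70%; inconclusive = maximum activity change between -70% and -50%; inactive = maximum activity change above -50%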
Target sequence (Q12809 whole entry, looked up): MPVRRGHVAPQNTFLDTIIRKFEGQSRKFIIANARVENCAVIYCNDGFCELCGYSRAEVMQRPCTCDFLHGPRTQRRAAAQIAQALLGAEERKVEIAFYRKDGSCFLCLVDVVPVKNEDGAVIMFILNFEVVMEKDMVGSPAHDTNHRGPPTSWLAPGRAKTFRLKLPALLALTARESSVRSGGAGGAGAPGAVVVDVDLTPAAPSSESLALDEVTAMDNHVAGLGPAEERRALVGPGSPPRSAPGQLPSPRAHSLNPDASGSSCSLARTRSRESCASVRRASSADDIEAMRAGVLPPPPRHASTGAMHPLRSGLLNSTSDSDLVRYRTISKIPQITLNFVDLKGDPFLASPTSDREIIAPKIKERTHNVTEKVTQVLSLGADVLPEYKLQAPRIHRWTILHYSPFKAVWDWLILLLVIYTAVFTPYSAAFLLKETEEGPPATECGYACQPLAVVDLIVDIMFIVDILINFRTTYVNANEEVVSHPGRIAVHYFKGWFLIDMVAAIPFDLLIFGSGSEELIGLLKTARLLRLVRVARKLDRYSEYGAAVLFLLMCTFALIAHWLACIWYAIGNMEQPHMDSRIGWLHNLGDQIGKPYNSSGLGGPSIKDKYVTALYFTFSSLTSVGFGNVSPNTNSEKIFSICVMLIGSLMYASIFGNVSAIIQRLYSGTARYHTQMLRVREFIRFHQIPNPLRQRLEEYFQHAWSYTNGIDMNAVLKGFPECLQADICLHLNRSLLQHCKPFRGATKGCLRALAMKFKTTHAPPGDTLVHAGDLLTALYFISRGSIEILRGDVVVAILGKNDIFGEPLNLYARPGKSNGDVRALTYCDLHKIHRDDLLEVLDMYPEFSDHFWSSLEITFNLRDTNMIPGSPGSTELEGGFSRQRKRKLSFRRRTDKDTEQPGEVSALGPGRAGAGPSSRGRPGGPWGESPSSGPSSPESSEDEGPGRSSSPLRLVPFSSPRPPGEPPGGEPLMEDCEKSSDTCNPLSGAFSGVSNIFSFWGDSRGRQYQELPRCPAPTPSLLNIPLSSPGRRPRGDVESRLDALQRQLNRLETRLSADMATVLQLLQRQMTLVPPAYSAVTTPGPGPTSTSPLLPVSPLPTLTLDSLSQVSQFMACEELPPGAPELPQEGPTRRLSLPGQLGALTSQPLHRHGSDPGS
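U2OS cells transduced with wild-type KCNH2 virus are loaded with FluxOr dye for 45 min, and thallium flux is measured in kinetic reads before and after stimulation buffer. Rate constants are normalized to DMSO controls.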
SW480 rerep = induces DNA re-replication in SW480 colon adenocarcinoma cells; SW480 DNA re-replication, Hoechst DNA content imaging, 48 h; Potency, µM (top dose mostly 46.1 µM), hits mostly activators; 1.8% of 340,000 active; also: nearly all actives have a fitted effect of over 55% in size
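Treated cells incubate 48 hr (37 C, 5% CO2), are stained 40 min with Hoechst, and nuclear fluorescence is enumerated; a rise in nuclei with high DNA signal marks re-replication.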
KB-3-1 tox = kills parental KB-3-1 adenocarcinoma cells | KB-3-1 viability, CellTiter-Glo ATP luminescence, 72 h | Potency, µM (top dose mostly 46.1 µM), usual class: cytotoxic | 1.4% of 400,000 active; also: nearly all actives have a fitted effect of over 60% in size
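KB-3-1 parental drug-naive adenocarcinoma cells in DMEM/10% FBS, incubated 72 h at 37 C with pin-transferred compounds across a concentration series. Viability by CellTiter-Glo luminescence; concentration-response curves fitted after normalization.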
MCF10A rereplic = inducers of DNA re-replication in MCF 10A breast cells; MCF 10A DNA re-replication, Hoechst nuclear intensity, 48 h; 2.9% of 350,000 active; AID 624296; Potency, µM (top dose mostly 46.1 µM), most hits filed as activators; also: nearly all actives have a fitted effect of over 50% in size
KCNH2 3.1 inh = blocks the human KCNH2 3.1 channel isoform; U2OS KCNH2 3.1, thallium flux FluxOr; stronger effect = lower value; activity change, % (tested at about 1.8 µM); 0.95% of 340,000 active; AID 720553;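 active = maximum activity change below -70%; inconclusive = maximum activity change from -70% to -50%; inactive = maximum activity change above -50%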;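 also: thallium influx rate constant from kinetic fluorescence after stimulation buffer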
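Channel expression came from 3.1 mutant virus (1.77 x 10^8 /mL) applied to suspended U2OS cells for 4 h. Flux was tracked with FluxOr dye plus Red40 quencher, and kinetic rate constants normalized to controls.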
KB-V1 MDR tox = KB-V1 MDR subline cytotoxicity. KB-V1 MDR cells viability, CellTiter-Glo, 72 h. 3.4% of 400,000 active. Potency, µM (doses to about 46.1 µM), hits mostly cytotoxic; also: nearly all actives have a fitted effect of over 60% in size
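Cytotoxicity via CellTiter-Glo luminescence after 72 h compound exposure at 37 degrees C. Cells: drug-selected KB-V1 line, DMEM phenol-red free plus 10% FBS. Compounds tested at multiple concentrations; normalized data fitted to concentration-effect curves.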
Numbers stand for hits. Most compounds without a hit are left out; they make up all but 7.6% or so of the library. Unless noted, calls follow the shape of the dose curve; as a rule, active = well fitted curve in the direction sought with a large enough effect; inconclusive = small, poorly fitted or top-dose-only effect, or another doubt; inactive = no such curve, though single readings can be large; an effect the other way counts as inactive or inconclusive.

Results for O=C(NCCCN1CCCCC1)c1ccc2c(c1)sc1nc(-c3ccc(F)cc3)cn12 ?
KB-3-1 tox: inactive; KB-V1 MDR tox: 16µM

What do the screens show for `Cc1cccc(-n2c(-c3csc(C(C)C)c3)n[nH]c2=S)c1`?
hERG WT inh: inactive; SW480 rerep: inactive; KB-3-1 tox: inactive; MCF10A rereplic: inactive; KCNH2 3.1 inh: inactive; KB-V1 MDR tox: 18µM

How did CCCNC(=O)c1cc(C2CCCN(C(=O)c3cc(C(C)(C)C)nn3C)C2)on1 (configuration not stated) do in these assays?
KB-3-1 tox: inactive; KB-V1 MDR tox: inactive

How did COc1cc(OC)c(OC)cc1/C=C/c1nc2cc3ccccc3cc2c(=O)n1-c1ccc(F)cc1F do in these assays?
KB-3-1 tox: 12µM; KB-V1 MDR tox: inactive

How did O=C(CN1CCN(c2ncc(C(F)(F)F)cc2Cl)CC1)NCCNc1ncc(C(F)(F)F)cc1Cl do in these assays?
hERG WT inh: inactive; SW480 rerep: inconclusive; KB-3-1 tox: inactive; MCF10A rereplic: 18.4µM; KCNH2 3.1 inh: inactive; KB-V1 MDR tox: inconclusive

How did COc1ccc(C(=O)C2CCN(C(=O)c3ccc(OC)cc3)CC2)cc1 do in these assays?
hERG WT inh: inactive; SW480 rerep: inactive; KB-3-1 tox: inconclusive; MCF10A rereplic: inactive; KCNH2 3.1 inh: -84; KB-V1 MDR tox: 6.5µM

Results for Nc1cccnc1S(=O)(=O)c1cccc(C(F)(F)F)c1 ?
hERG WT inh: inactive; SW480 rerep: 2.91µM; KB-3-1 tox: inactive; MCF10A rereplic: inactive; KCNH2 3.1 inh: inactive; KB-V1 MDR tox: inactive

What do the screens show for `Cc1cs/c(=N\N=C\c2ccccc2)n1Cc1ccco1`?
hERG WT inh: inactive; SW480 rerep: inactive; KB-3-1 tox: inconclusive; MCF10A rereplic: inconclusive; KCNH2 3.1 inh: inactive; KB-V1 MDR tox: 16µM

How did Cc1cc(C)c(OCC(=O)OCC(=O)NCC2CCCCC2)c(C)c1 do in these assays?
hERG WT inh: inactive; SW480 rerep: inactive; KB-3-1 tox: inactive; MCF10A rereplic: inactive; KCNH2 3.1 inh: inactive; KB-V1 MDR tox: inactive

Results for O=C(CNC(=O)c1ccc2c(c1)OCO2)N/N=C/c1cc(Br)ccc1O ?
hERG WT inh: inactive; SW480 rerep: 4.1µM; KB-3-1 tox: inconclusive; MCF10A rereplic: inactive; KCNH2 3.1 inh: inactive; KB-V1 MDR tox: inactive

Results for CCCCOC(=O)c1c(C)oc2ccc(NS(=O)(=O)c3ccc4c5c(cccc35)C(=O)N4)cc12 ?
hERG WT inh: inactive; SW480 rerep: inactive; KB-3-1 tox: inconclusive; MCF10A rereplic: inconclusive; KCNH2 3.1 inh: inactive; KB-V1 MDR tox: 14.6µM

Results for COc1cccc(C(=O)Nc2ccc(-n3nncc3-c3ccc(Br)cc3)cc2)c1OC ?
KB-3-1 tox: inactive; KB-V1 MDR tox: inactive

How did COc1ccc(NC(=O)C2=CC(c3ccc4c(c3)OCO4)=NS(=O)(=O)N2C)cc1 do in these assays?
KB-3-1 tox: inactive; KB-V1 MDR tox: inactive

Results for O=C(CCN1C(=O)c2ccccc2C1=O)N1CCN(Cc2ccc(Cl)cc2Cl)CC1 ?
hERG WT inh: inactive; SW480 rerep: inactive; KB-3-1 tox: inactive; MCF10A rereplic: inactive; KCNH2 3.1 inh: inactive; KB-V1 MDR tox: 15µM

How did CC(C)n1c(O)c(N=NC(=O)CNC(=O)Cc2ccc(Cl)cc2)c2ccccc21 do in these assays?
hERG WT inh: inactive; SW480 rerep: inactive; KB-3-1 tox: inactive; MCF10A rereplic: inactive; KCNH2 3.1 inh: inactive; KB-V1 MDR tox: inactive

How did CCOC(=O)C1=C(C)NC2=C(C(=O)CCC2)C1c1ccc(O)c(OCC)c1 (configuration not stated) do in these assays?
hERG WT inh: inactive; SW480 rerep: inactive; KB-3-1 tox: inactive; MCF10A rereplic: inactive; KCNH2 3.1 inh: inactive; KB-V1 MDR tox: inconclusive

What do the screens show for `COc1cc(OC)cc(C(=O)NCC(=O)Nc2ccc(C)c(Cl)c2)c1`?
hERG WT inh: inactive; SW480 rerep: inactive; KB-3-1 tox: inactive; MCF10A rereplic: inactive; KCNH2 3.1 inh: inactive; KB-V1 MDR tox: inactive

What do the screens show for `O=C1CCc2cc(S(=O)(=O)Nc3ccc4ncccc4c3)ccc2N1`?
KB-3-1 tox: inactive; KB-V1 MDR tox: inactive

Results for COc1ccc(NC(=O)CSc2nc3ccc(OC)cc3[nH]2)cc1 ?
hERG WT inh: inactive; SW480 rerep: inactive; KB-3-1 tox: inactive; MCF10A rereplic: inactive; KCNH2 3.1 inh: inactive; KB-V1 MDR tox: inactive

How did O=C(Cc1ccccc1[N+](=O)[O-])Nc1nccs1 do in these assays?
hERG WT inh: inactive; SW480 rerep: 2.9µM; KB-3-1 tox: inactive; MCF10A rereplic: inactive; KCNH2 3.1 inh: inactive; KB-V1 MDR tox: inactive

How did COc1ccc(OCCN2CCN(S(=O)(=O)c3ccccc3C(F)(F)F)CC2)cc1 do in these assays?
hERG WT inh: inactive; SW480 rerep: inactive; KB-3-1 tox: inconclusive; MCF10A rereplic: inactive; KCNH2 3.1 inh: inactive; KB-V1 MDR tox: 2.31µM

What do the screens show for `CC(=O)c1ccc(N2CCN(c3ccc(C(F)(F)F)cn3)CC2)cc1`?
hERG WT inh: -138.8; SW480 rerep: inactive; KB-3-1 tox: inconclusive; MCF10A rereplic: inactive; KCNH2 3.1 inh: -200.0; KB-V1 MDR tox: 7.31µM

How did CCOC(=O)c1sc2nc(N3CCOCC3)c3c(c2c1N)CC(C)(C)N(C)C3 do in these assays?
hERG WT inh: inactive; SW480 rerep: inconclusive; KB-3-1 tox: inactive; MCF10A rereplic: inconclusive; KCNH2 3.1 inh: inactive; KB-V1 MDR tox: inactive

How did COc1cc2c(cc1OC)C(c1ccc(C(F)(F)F)cc1)CC(=O)N2 (configuration not stated) do in these assays?
hERG WT inh: inactive; SW480 rerep: inactive; KB-3-1 tox: inactive; MCF10A rereplic: inactive; KCNH2 3.1 inh: inactive; KB-V1 MDR tox: inactive

How did Cn1c(=O)c2cc(S(=O)(=O)Nc3cc(C(=O)O)cc(C(=O)O)c3)ccc2n(C)c1=O do in these assays?
SW480 rerep: inactive; KB-3-1 tox: inactive; MCF10A rereplic: inactive; KCNH2 3.1 inh: inactive; KB-V1 MDR tox: inactive

How did Cc1ccc(Nc2nc(CSc3nnc(-c4ccccc4C)n3C)cs2)cc1 do in these assays?
hERG WT inh: inactive; SW480 rerep: inactive; KB-3-1 tox: inconclusive; MCF10A rereplic: inconclusive; KCNH2 3.1 inh: inactive; KB-V1 MDR tox: 6.51µM

How did COc1ccc(N(C(=O)c2cccnc2)S(=O)(=O)c2ccc3c4c(cccc24)C(=O)N3C)cc1 do in these assays?
hERG WT inh: inactive; SW480 rerep: inactive; KB-3-1 tox: inactive; MCF10A rereplic: inconclusive; KCNH2 3.1 inh: inactive; KB-V1 MDR tox: 16.4µM
